# High-throughput results (PubChem)
# In the library only some 19% were active in any assay of this set; here they are far more common.
# Pf growth 96h: Primary qHTS for delayed death inhibitors of the malarial parasite plastid, 96 hour incubation; Potency, µM (series often up to 28.7 µM), inactives show at the highest dose activity change, negative = inhibition, actives largely listed as inhibitors; P. falciparum luciferase reporter growth, 96 h; 320,000 compounds, 6.9% hits; AID 504834, 2011; also: potency is read from the fitted curve at half-maximal effect; % is scaled to controls: 0 for no effect and ±100 for the full control effect
#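 Compounds incubated with erythrocytes infected by luciferase-expressing P. falciparum (2% hematocrit, 0.05% parasitemia final) for 96 hours, 37 C in 5% CO2. Growth inhibition scored as decreased luciferase luminescence.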
# Marburg entry inh: qHTS for inhibitors of binding or entry into cells for Marburg Virus | Marburg virus pseudotyped entry inhibition, cell reporter | Potency, µM (top dose mostly 37.8 µM), inactives show at the highest dose activity change, negative = inhibition, actives largely listed as inhibitors | AID 540276, 2011 | 300,000 compounds, 1.8% hits; calls by dose curve; tested in HEK293 cells; also: potency is read from the fitted curve at half-maximal effect; % is scaled to controls: 0 for no effect and ±100 for the full control effect
# CHX counter: Cycloheximide Counterscreen for Small Molecule Inhibitors of Shiga Toxin. cell reporter, cycloheximide protein synthesis inhibition counterscreen. max response, %. 300,000 compounds, 12% hits; in the data active = max response mostly above about 13%, no sharp cut-off; inactive = mostly below about 14%; also: read at 38.3 µM for the half of the compounds with a filed dose; 0% is about no effect
# LASV entry inh: qHTS for Inhibitors of binding or entry into cells for Lassa Virus; Lassa virus pseudotype entry inhibition, cell reporter; Potency, µM (series often up to 37.9 µM), for inactives: top-dose activity change, negative = inhibition, most hits filed as inhibitors; 300,000 compounds, 1.2% hits; AID 540256, 2011; calls by dose curve; tested in HEK293 cells; also: potency is read from the fitted curve at half-maximal effect; % is scaled to controls: 0 for no effect and ±100 for the full control effect; nearly all actives have a fitted effect of over 50% in size
# Pf growth 48h: Primary qHTS for delayed death inhibitors of the malarial parasite plastid, 48 hour incubation; P. falciparum luciferase growth in erythrocytes, 48 h; Potency, µM (titrated, usually from 28.7 µM), for the others: at the highest dose activity change, negative = inhibition, actives largely listed as inhibitors; 310,000 compounds, 5.9% hits; also: potency is read from the fitted curve at half-maximal effect; % is scaled to controls: 0 for no effect and ±100 for the full control effect
#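 Growth was read as firefly luciferase luminescence after a 48 h, 37 C, 5% CO2 exposure of compounds to reporter-bearing P. falciparum cultures (0.1% parasitemia, 2% hematocrit final) in Albumax-supplemented RPMI 1640.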
# Shiga toxin inh: A qHTS for Small Molecule Inhibitors of Shiga Toxin. Vero cells, Shiga toxin protein synthesis inhibition reporter. inhibition, % at 38.7 µM. 290,000 compounds, 9.2% hits. AID 2315, 2010; in the data active = inhibition mostly above about 28%, no sharp cut-off; inactive = mostly below about 43%; also: 0% is about no effect
# Starred values were filed as active, the others as inactive; i = inactive; ? = inconclusive; . = no result shown; ! = a repeat was not active; [ ] = dose if it differs, or a comment. Unless noted, calls follow the shape of the dose curve; as a rule, active = well fitted inhibition curve with a large enough effect; inconclusive = small, poorly fitted or top-dose-only effect, or another doubt; inactive = no such curve, though single readings can be large or run the other way.
SMILES,Pf growth 96h,Marburg entry inh,CHX counter,LASV entry inh,Pf growth 48h,Shiga toxin inh
O=C(NC1=NCCS1)c1cccc(F)c1,.,0.8%[46.1 µM],.,12.0%,.,.
c1ccc(CSc2ncnc3sccc23)cc1,-24.2%,.,13.9,.,8.7%,52.4*
COc1ccc(-c2ccc(S(=O)(=O)NCC3CCCO3)cc2)cc1 (stereo unspecified),?,-17.2%,6.7,?,13.4%,-60.1
COC(=O)CC1C(=O)NCCN1C(=O)CSc1nnc(Nc2ccc(C)cc2)s1 (stereo unspecified),7.38µM*,22.1%,-1.9,-9.5%,.,-10.4
CN(C)c1ccc(/C=N/NC(=O)c2ccc3c(c2)OCO3)cc1,213.9%,.,38.9*,.,41.4%,91.4*
Cc1cc(=O)[nH]c(SCCCOc2ccccc2Cl)n1,?,-7.9%,3.9,4.7%,.,-0.5
COc1ccc(N2CCSC2C(=O)NN)cc1 (stereo unspecified),9.28µM*,7.6%,7.3,6.4%,26.9%,8.4
C=CC#CC1(O)CC(C)N(C)CC1C (stereo unspecified),-9.6%,?,2.4,20.1%,0.0%,31.6
CCOC(=O)C1CCCN(c2cc(C)nc3c(-c4ccccc4OC)c(C)nn23)C1 (stereo unspecified),.,.,.,5.8%[46.1 µM],.,.
Cc1cccc(CC(=O)NCCc2sc3nc(-c4ccc(F)cc4)nn3c2C)c1,.,.,.,11.1%[46.1 µM],.,.
Cc1onc(-c2ccccc2)c1C(=O)N1CCCN2C(=O)c3ccccc3C21 (stereo unspecified),10.4µM*,-4.9%,-0.7,1.3%,?,-7.5
Cn1c(-c2cccc([N+](=O)[O-])c2)cnc1NCc1ccc(C#N)cc1,17.6%,-13.6%,8.8,13.4%,?,-11.1
CCc1nn(CC(=O)N2CCN(c3cccc(C)c3C)CC2)c(=O)c2cc3occc3n12,.,2.4%[46.1 µM],.,24.4%[46.1 µM],.,.
Cc1ccc(NC2=CC(=O)C(=O)c3ccccc32)c(C)c1,0.586µM*,.,.,.,0.828µM*,.
N#CCC(=O)Nc1ccc(C(=O)N2CCN(S(=O)(=O)c3ccc4ccccc4c3)CC2)cc1,?,20.4%[46.1 µM],-0.9,29.7%[46.1 µM],14.7µM*,-4.5
O=C(O)c1ccc(S(=O)(=O)c2ccc3c(c2)C(=O)N(NC(=O)c2cccnc2)C3=O)cc1,-11.3%,.,23.6*,.,26.7%,17.2
Oc1ccc(Br)cc1-c1ccn[nH]1,29.9%,?,10.1,9.1%,23.1%,42.4*
OCc1cc(Br)ccc1OCc1nc2ccccc2s1,86.2%,?,45.5*,.,58.0%,82.2*
O=C(Oc1oc(-c2ccco2)nc1C=Nc1ccc(Cl)cc1)c1ccco1,213.7%,20.6%,23.1*,1.3%,42.5%,50.5*
CCOC(=O)c1ccc(N/C=C/C(=O)c2ccc(OC)cc2)cc1,0.0%,-3.2%,1.3,-28.1%,15.1%,1.5
CCOC(=O)C1=C(C)N=c2s/c(=C/c3ccccc3)c(=O)n2C1c1ccc(OC)c(OC)c1 (stereo unspecified),?,-9.1%,-3.5,-16.7%,?,-8.5
Cc1ccc(NC(=S)N(CCCN(C)C)Cc2cc3cc4c(cc3[nH]c2=O)OCO4)c(C)c1,?,12.7%[46.1 µM],-1.3,-28.6%,9.28µM*,-22.7
COc1ccccc1NC(=O)COc1ccc(C(=O)NCc2ccccc2)cc1OC,?,.,.,.,13.1µM*,.
CCC1=[N+](CC(=O)c2ccc(C)cc2)CCn2cccc21,-1.7%,-14.0%[46.1 µM],24.5*,0.2%,?,47.7
Cc1ccc2ccccc2[n+]1CCCS(=O)(=O)[O-],47.2%,25.6%[46.1 µM],-2.1,8.2%,30.8%,-16.8
SMILES,Pf growth 96h,Marburg entry inh,CHX counter,LASV entry inh,Pf growth 48h,Shiga toxin inh
CCNC(=O)OCc1cn(-c2ccccc2)nn1,47.5%,?,14.4,?,i,30.0
CCSc1nnc(NC(=O)c2cccnc2Cl)s1,65.1%,?,27.7*,18.8%,68.8%,54.2*
CCOC(=O)c1ccc(S(=O)(=O)Nc2cc(S(=O)(=O)Nc3ccc(OC)cc3)ccc2O)cc1,.,-1.8%,.,-3.6%,.,.
Brc1nnc2n1-c1ccccc1Sc1ccccc1-2,8.28µM*,11.7%,-0.1,-15.4%,11.7µM*,-8.8
COc1cc(OC)c(C(=O)Nc2cccc3ccccc23)cc1OC,-8.9%,.,20.8*,.,16.7%,.
Fc1ccc(-n2nnc(-c3ccccc3)n2)cc1,22.9%,.,-2.5,.,7.1%,-6.5
Cc1cccc(Nc2ccccc2C(=O)OCC(=O)N2CCOCC2)c1C,13.7%,?,14.9,?,-10.0%,-2.0
COC(=O)Cc1[nH]n(-c2nc3ccccc3s2)c(=O)c1C(C)=Nc1ccc(Cl)cc1,159.0%,.,38.8*,.,150.2%,70.3*
Cc1nn(C(C)C(=O)Nc2ccc3c(c2)OCO3)c(C)c1[N+](=O)[O-] (stereo unspecified),36.3%,.,3.7,.,?,73.6
O=C(O)CNC(=O)/C(=C\c1ccco1)NC(=O)c1ccco1,0.0%,.,2.3,.,5.2%,-5.1
CCn1cc(S(=O)(=O)c2ccc(C)cc2)c(=O)c2cc(F)c(N3CCCCCC3)cc21,.,.,.,4.5%[46.1 µM],.,.
Cc1cc(C)c2nc(N(CCN(C)C)C(=O)c3ccc(S(=O)(=O)N(C)CC4CCCO4)cc3)sc2c1 (stereo unspecified),?,.,22.4*,.,-11.1%,57.9
Fc1ccc(CO/N=C/C2=C(Cl)c3ccccc3CC2)cc1,10.8%,17.4%[46.1 µM],12.2*,?,39.9%,79.7*
Cc1ccc(C(=O)N/C(=C\c2ccc([N+](=O)[O-])cc2)C(=O)NCCc2ccccc2)cc1,?,-9.2%,14.0,3.7%,?,-10.5
C=CCN(CC=C)c1nc2ccccc2nc1C(C#N)C(=O)OC(C)C (stereo unspecified),?,?,-2.0,-2.2%,10.4µM*,12.2
COCC(=O)N(Cc1cc2cc(C)ccc2[nH]c1=O)c1ccccc1,?,.,11.7*,.,46.1%,21.8
O=C(c1ccc(CS(=O)(=O)c2ccc(Br)cc2)o1)N1CCN(c2ncccn2)CC1,1.85µM*,.,-1.3,.,.,-6.9
COc1ccc(CNc2ncnc3c2cnn3-c2ccc(C)c(C)c2)cc1,.,.,.,4.2%[46.1 µM],.,.
Nc1nonc1C(=O)N/N=C\c1cc2c(cc1Cl)OCO2,-12.6%,.,43.8*,.,0.4%,41.6*
Cc1ccc(OC(=O)c2cccnc2)cc1,11.7µM*,0.5%[46.1 µM],20.0,10.8%[46.1 µM],-1.9%,2.9
COc1ccccc1NC(=O)CCN1C(=O)/C(=C\c2cc(OC)c(OC)c(OC)c2)SC1=S,-27.9%,.,-1.4,.,6.7%,-9.5
Cc1ccc(C)c(NC(=O)c2cnn(-c3ccccc3)c2C)c1,?,?,39.8*,?,22.7%,.
COc1cc(/C=N/NC(=O)c2ccncc2)ccc1O,?,.,1.5,.,16.6%,10.1
